# PubChem BioAssay (NCATS)
# Results filed as inconclusive are left out. Unmarked numbers belong to inactive results. The source made the active and inactive calls. The call rests on the fitted dose curve; in most records, active means well fitted inhibition curve with a large enough effect; inconclusive means small, poorly fitted or top-dose-only effect; inactive means no such curve, though single readings can be large or run the other way.
# Biological target: Tumor susceptibility gene 101 protein (Homo sapiens) (UniProt Q99816)
# Sequence (Q99816 whole entry, looked up): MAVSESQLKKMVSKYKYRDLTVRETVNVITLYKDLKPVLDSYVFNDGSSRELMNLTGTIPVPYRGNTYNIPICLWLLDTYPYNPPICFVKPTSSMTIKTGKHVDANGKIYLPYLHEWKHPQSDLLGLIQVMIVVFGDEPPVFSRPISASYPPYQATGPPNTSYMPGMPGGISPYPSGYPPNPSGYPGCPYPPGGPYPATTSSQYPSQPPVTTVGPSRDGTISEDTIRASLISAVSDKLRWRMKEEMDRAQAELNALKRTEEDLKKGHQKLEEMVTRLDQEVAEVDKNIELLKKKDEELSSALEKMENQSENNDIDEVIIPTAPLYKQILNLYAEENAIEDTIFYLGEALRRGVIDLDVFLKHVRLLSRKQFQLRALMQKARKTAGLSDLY
# Experiment: qHTS Assay for Iinhibitors of HIV-1 Budding by Blocking the Interaction of PTAP/TSG101: Hit Validation (AID 651600); further: nearly all actives have a fitted effect of over 70% in size
# Conditions: PTAP peptide/TSG101 UEV interaction, biochemical assay; series mostly up to 57.5 µM; activity change, negative = inhibition: at the top concentration
# Source text: Stages of the HIV-1 replication cycle, specifically virus assembly and release, provide underexploited targets for the development of novel antiviral inhibitors. The late stages of HIV-1 replication are mediated by the Gag precursor protein, Pr55Gag. Expression of Pr55Gag is both necessary and sufficient for the production of virus-like particles from Gag-expressing cells. The Gag protein hijacks key host proteins involved in endocytic machinery of the host cell to promote endosomal processing and viral budding. The budding process requires a direct interaction between a […] (PTAP) motif in the p6 domain of Gag and the cellular endosomal sorting protein known as Tsg101. In this way, the Gag PTAP motif promotes the host cells to recruit viral particles to the plasma membrane where the new viral particles are released, effectively turning the host cells into viral factories. A fluorescence anisotropy assay has been developed to quantitatively measure the PTAP-Tsg101 interaction which can be used to screen for inhibitors of this interaction.
# NIH Molecular Libraries Probe Production Network [MLPCN]
# NIH Chemical Genomics Center [NCGC]
# PI Name: Dr. Eric Freed, NCI
# Two uL of the Tsg101 binding domain in buffer (10 mM HEPES pH 7.5; 0.15 M NaCl, 0.01% Tween 20; 3 mM EDTA;0.1 mM TCEP) was dispensed into Greiner black MB 1536-well plates (final concentration 10 uM). Then, 23 nL of compounds or DMSO were delivered to each well using a pin tool. Finally, 2 uL of a FITC-labeled peptide containing the PTAP motif (1) in the same buffer was dispensed (50 nM final concentration) and the binding was allowed to proceed for 20 min. at r.t. Fluorescent polarization was determined using FITC excitation and polarized emission filters on a Perkin Elmer Viewlux.
# Keywords: Tsg101, PTAP, Gag, HIV, fluorescent polarization, MLSMR, MLPCN, NIH Roadmap, qHTS, NCGC
# On the % scale 0 is the no-effect control and ±100 the full control effect; potency means the concentration at half of the fitted maximal effect.
Compound,Potency,"activity change, negative = inhibition"
C=CCOc1ccc(C2OC34CCCCC3C(C#N)(C#N)C2(C#N)C(=N)O4)cc1 (stereo not given),25.9 µM (active),
O=c1[nH]c(=O)n(-c2cc(Br)c(O)c(Br)c2)cc1Br,,-14.2%
Cc1c(C(=O)NCc2ccccc2)sc2nc3n(c(=O)c12)CCCCC3,,-1.87%
Oc1c(C=Nc2ccccc2)sc2ccccc12,,-4.91%
O=C1CCCC2=C1Sc1ccc(Cl)cc1N2,,6.23%
COc1ccc(CCn2c(NN=C(C)C)nc3c2c(=O)[nH]c(=O)n3C)cc1,,11.2%
CC1=CC(=C(C#N)c2nc3ccccc3s2)C=C(C)N1c1ccc(F)cc1,18.3 µM (active),
Cc1oc2cc(O)ccc2c(=O)c1-c1nncn1-c1ccccc1,20.6 µM (active),
Cc1cc(Br)ccc1NC(=O)c1sc2nc3n(c(=O)c2c1C)CCCC3,,2.67%
O=C(Nc1nc2c(s1)CN(Cc1ccccc1)CC2)c1cccc(S(=O)(=O)N2CCc3ccccc32)c1,,5.42%
CC1CCc2cccc3c2N1c1cc(C#N)c(C#N)cc1O3 (stereo not given),,-68.5%
COC(=O)c1c(NC(=O)CC2Nc3cc(C)c(C)cc3NC2=O)sc(C)c1C (stereo not given),,4.67%
Cc1cc(C)c[n+](-c2[nH]c(=O)sc2/C=N/NC([S-])=Nc2ccccc2)c1,18.3 µM (active),
Cc1cc(Nc2cccc(Cl)c2C)n2ncnc2n1,,2.07%
CC(C)(C)OC(=O)NC(Cc1ccccc1)C(=O)N1CCC(C(=O)NCC(=O)Nc2ccc(F)cc2)CC1 (stereo not given),,0.595%
CCCCn1c(SCC(=O)c2cc(OC)ccc2OC)nc2cc(S(N)(=O)=O)ccc21,,3.21%
COC(=O)CNc1c(-c2ccccc2)nc2ccc(Br)cn12,,-14.8%
COc1cc(-c2cc(-c3ccc(N)cc3)[nH]c(=O)c2C#N)cc(OC)c1OC,,4.77%
COc1ccc(/C=C2/N=C(c3cccs3)OC2=O)cc1OC(C)C,,-21.7%
Cc1cccc2cc(/C=C3\N=C(c4ccccc4)OC3=O)c(N3CCOCC3)nc12,,-1.31%

Compound,Potency,"activity change, negative = inhibition"
O=c1[nH]c2c(s1)C=Nc1ccccc1N2,9.19 µM (active),
CC(=O)n1c(C=Nc2ccc(Cl)cc2)c(O)c2ccccc21,16.3 µM (active),
S=C(NCc1ccccc1)Nc1cccc(Cl)c1,,-1.4%
COc1cc2c(cc1OC)-c1cc3ccc4c(c3c[n+]1CC2)OCO4,13 µM (active),
COc1ccc(CNS(=O)(=O)c2cc3c(cc2Cl)N(C(C)=O)CCO3)cc1,,-1.31%
CC(=O)N1c2ccccc2C(=O)C1N1CCCCC1 (stereo not given),,-14%
Cc1cccc(CCNC(=O)c2sc3nc4n(c(=O)c3c2C)CCCC4)c1,,3.66%
COc1ccc2oc3ccccc3c(=O)c2c1,,-2.86%
O=C(C1=C(O)C(=O)N(c2nccs2)C1c1ccccc1)c1cc2ccccc2o1 (stereo not given),5.17 µM (active),
CN(C)c1ccc(N=Cc2nc(-c3ccccc3)oc2O)cc1,18.3 µM (active),
CCCN1C(=O)/C(=C/C=C2\N(CC)c3ccccc3C2(C)C)SC1=S,29.1 µM (active),
CC(C)(C)C(=O)c1sc2nc(-c3cccs3)cc(C(F)(F)F)c2c1N,,11.5%
O=S(=O)(Nc1cccc(-c2ccc(N3CCCCCC3)nn2)c1)c1cccc(F)c1,,33.5%
O=C(CC1CC2CCC1C2)NCc1cccs1 (stereo not given),,5.71%
Cc1cc(C)n2nc3nc4c(cc3c2n1)CCCC4,,-6.06%
Nc1cccc(N2C(=O)c3cccc4c(N)ccc(c34)C2=O)c1,4.11 µM (active),
CCCn1c(=N)c(S(=O)(=O)c2ccccc2)cc2c(=O)n3cccc(C)c3nc21,,12.9%
O=[N+]([O-])c1ccc(-c2ccc(/C=N/Nc3nc(N4CCCC4)nc(N4CCCC4)n3)o2)cc1,,7.22%
Cc1cc[n+](-c2[nH]c(=O)sc2/C=N/N=C(\[O-])c2ccccc2)cc1C,10.3 µM (active),
CCCCOC(=O)c1ccc(NC(=O)/C(C#N)=C/c2ccc(-c3ccccc3)o2)cc1,,-23.2%
